Measurements: PubChem BioAssay (EPA / NIEHS)
Inconclusive results are not listed. Active and inactive are the calls of the source. Rule for the calls: active = hit-call score of the fitted dose curve at least 0.9, where 1 is the maximum; inconclusive = response in the unintended direction; inactive = score below 0.9.

biological target: human Peroxisome Proliferator-activated Receptor delta (PPARd), PPARD (gene 5467) (UniProt Q03181); assay: ATG_PPARd_TRANS: Attagene TRANS-FACTORIAL HepG2 Assay for human Peroxisome Proliferator-activated Receptor delta (PPARd) (AID 2283002)
Protocol: ATG_TRANS is a cell-based, multiplexed-readout assay that uses HepG2, a human liver cell line, with measurements taken at 24 hours after chemical dosing in a 24-well plate.ATG_PPARd_TRANS is one of 30 assay component(s) measured or calculated from the ATG_TRANS assay. It is designed to make measurements of mRNA induction, a form of inducible reporter, as detected with fluorescence intensity signals by Reverse transcription polymerase chain reaction (RT-PCR) and Capillary electrophoresis technology.Data from the assay component ATG_PPARd_TRANS was analyzed into 1 assay endpoint. This assay endpoint, ATG_PPARd_TRANS, was analyzed in the positive analysis fitting direction relative to DMSO as the negative control and baseline of activity. Using a type of inducible reporter, measures of mRNA for gain-of-signal activity can be used to understand the reporter gene at the transcription factor-level as they relate to the gene PPARD. Furthermore, this assay endpoint can be referred to as a primary readout, because this assay has produced multiple assay endpoints where this one serves a reporter gene function. To generalize the intended target to other relatable targets, this assay endpoint is annotated to the nuclear receptor intended target family, where the subfamily is non-steroidal.
Human liver HepG2 cells are transiently transfected with multiple reporter transcription units (MRTUs) in 6-well plates using FuGene 6 reagent (Roche; 3 ml FuGene/1 mg DNA). The MRTU constructs are regulated by a cis-regulating element (promoter). […] A major difference between the CIS and TRANS system is that in CIS activities of endogenous TFs are measured, whereas the TRANS assay evaluates changes in activities of exogenous, chimeric NR-Gal4 proteins. […] At the end of 24 hour incubation, total RNA was isolated using TriZol reagent (Invitrogen). The isolated RNA is then reverse-transcribed using oligo(dT) primer and Mo-MLV reverse transcriptase (Invitrogen) with DNAse I (Ambion) treatment for 30 min. The one-tenth of the produced cDNA was amplified by PCR using Taq DNA polymerase (Invitrogen) and two reporter sequence-specific primers. The PCR products were fluorescently labeled by primer extension with 6-arboxyfluorescein (6-FAM) 5'-labeled reporter sequence-specific primer (2 min at 95 C, 20 s at 68 C and 10 min at 72 C) and these products were digested with 5U of HpaI (New England Biolabs) for 2h at 37 C. The fragments were purified using Qiaquick PCR columns (Qiagen), analyzed on an ABI 3130xL genetic analyzer (Applied Biosystems) with peak positions identified by using a set of X-rhodamine (ROX)-labeled MapMarker1000 molecular weight standards (BioVentures). The raw capillary electrophoresis data was processed using Attagraph software (Attagene).

Chain of human Peroxisome Proliferator-activated Receptor delta (PPARd), PPARD (gene 5467) (Q03181 whole entry, looked up): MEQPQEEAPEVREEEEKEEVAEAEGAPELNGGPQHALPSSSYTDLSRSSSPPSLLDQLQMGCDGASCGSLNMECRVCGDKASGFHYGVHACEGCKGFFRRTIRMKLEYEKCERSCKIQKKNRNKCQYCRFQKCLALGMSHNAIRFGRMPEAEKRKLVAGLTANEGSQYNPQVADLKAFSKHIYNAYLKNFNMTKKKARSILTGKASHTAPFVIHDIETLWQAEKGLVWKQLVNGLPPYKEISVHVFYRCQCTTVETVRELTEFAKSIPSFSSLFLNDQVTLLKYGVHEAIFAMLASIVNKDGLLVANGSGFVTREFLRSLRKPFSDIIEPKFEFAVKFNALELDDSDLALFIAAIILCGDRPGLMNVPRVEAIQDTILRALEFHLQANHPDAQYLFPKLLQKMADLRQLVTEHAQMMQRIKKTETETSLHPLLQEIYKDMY

outcome, inactive:
CCC(C)S (stereo not given), CCCOC(=O)c1c(Cl)c(Cl)c(Cl)c(Cl)c1C(=O)OCCC, O=c1c(O)c(-c2ccc(O)cc2)oc2cc(O)cc(O)c12, COC(C)(C)CCCC(C)CC=O (stereo not given), CCCCCC(=O)CC, O=C1OC[C@H](Cc2cccc(O)c2)[C@H]1Cc1cccc(O)c1, Cc1c(OCC(F)(F)F)ccnc1CS(=O)c1nc2ccccc2[nH]1 (stereo not given), COc1ccc(OC)c(N=Nc2c(O)ccc3ccccc23)c1, CCCCCCCC/C=C\CCCCCCCC(=O)OCC, C=CCCCCCCCCCC, CCc1ccc(O)c(OC)c1, Cc1c(C2(c3cc(Br)c(O)c(Br)c3C)OS(=O)(=O)c3ccccc32)cc(Br)c(O)c1Br, O=C1CCCC=CCCCCCCCCCC1, O=C1NC2NC(=O)NC2N1 (stereo not given), CC(C)(C)OC(=O)c1ccc(O)cc1, N[C@@H](Cc1cc(I)c(Oc2cc(I)c(O)c(I)c2)c(I)c1)C(=O)O, C=CCCC(=O)/C=C/C1C(C)=CCCC1(C)C (stereo not given), Cc1occc(=O)c1OC(=O)C(C)C, O=c1[nH]c(=O)c2cn[nH]c2[nH]1, CC(C)c1ccccc1O, C=CC(=O)OCCC#N, C1CCOC1, CCCC(=O)OC(C)(C)Cc1ccccc1, COc1cc(Cl)c(OC)cc1N, NCc1ccco1, C=COCCOCCOC=C, Cc1ncc[nH]1, O=C(CC(=O)c1ccccc1)c1ccccc1, c1ccc(Oc2ccccc2)cc1, Clc1ccc(C(c2ccccc2Cl)C(Cl)Cl)cc1 (stereo not given), CCCCCCC(=O)c1ccccc1, CCCC(O)C(O)CO (stereo not given), Cc1cccc(Nc2ccccc2)c1, CCCCCCC(CO)CCCC (stereo not given), CC(C)(CO)[C@@H](O)C(=O)NCCC(=O)O, CCCC(C)=O, OCc1ccc(Cl)cc1Cl, CCCCCC(C=O)=Cc1ccccc1, Cc1ncc([N+](=O)[O-])n1CCO, ClC(c1ccccc1)(c1ccccc1)c1ccccc1
